# Six1-Eya2 blk – blocks human Six1 binding to Eya2. Q15475+O00167. activity change, % (test concentration not listed). actives 0.56% (n = 360,000). AlphaScreen GST-Six1/His-Eya2 binding, biochemical; stronger effect = lower value; in the data active = activity change below about -65%; inconclusive = mostly about -30% to -63%
#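 Six1/Eya2 binding was read as AlphaScreen signal after compounds were pinned into GST-Six1 plus His-tagged Eya2 (5X stock 250/500 nM) in pH 8.0 Tris/NaCl/TCEP buffer, beads added, then incubated 1 h, 37 C, dark.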
# DT40 TDP1 no CPT – qHTS for Inhibitors of human tyrosyl-DNA phosphodiesterase 1 (TDP1): qHTS in cells in absence of CPT; Potency, µM (doses to about 46.2 µM), without a hit: at the highest dose activity change, negative = growth inhibition, most hits filed as inhibitors; AID 686978, 2013; actives 15% (n = 420,000); DT40 Tdp1-/- hTDP1 cells, no CPT, ATP luminescence, 48 h; note: potency is the fitted concentration of half-maximal effect; nearly all actives have a fitted effect of over 55% in size
#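 Stably hTDP1-transfected Tdp1-null chicken DT40 cells were treated with library compounds minus camptothecin and grown for at least 48 hr at 37 °C, after which cellular ATP was quantified by luminescence.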
# TDP1 block – blocks human tyrosyl-DNA phosphodiesterase 1; Q9NUW8; recombinant TDP1, AlphaScreen DNA substrate cleavage; Potency, µM (doses to about 130 µM), without a hit: top-dose activity change, negative = inhibition, actives largely listed as inhibitors; actives 0.28% (n = 350,000); AID 485290; note: potency is the fitted concentration of half-maximal effect; nearly all actives have a fitted effect of over 40% in size
# Target sequence (Q9NUW8 whole entry, looked up): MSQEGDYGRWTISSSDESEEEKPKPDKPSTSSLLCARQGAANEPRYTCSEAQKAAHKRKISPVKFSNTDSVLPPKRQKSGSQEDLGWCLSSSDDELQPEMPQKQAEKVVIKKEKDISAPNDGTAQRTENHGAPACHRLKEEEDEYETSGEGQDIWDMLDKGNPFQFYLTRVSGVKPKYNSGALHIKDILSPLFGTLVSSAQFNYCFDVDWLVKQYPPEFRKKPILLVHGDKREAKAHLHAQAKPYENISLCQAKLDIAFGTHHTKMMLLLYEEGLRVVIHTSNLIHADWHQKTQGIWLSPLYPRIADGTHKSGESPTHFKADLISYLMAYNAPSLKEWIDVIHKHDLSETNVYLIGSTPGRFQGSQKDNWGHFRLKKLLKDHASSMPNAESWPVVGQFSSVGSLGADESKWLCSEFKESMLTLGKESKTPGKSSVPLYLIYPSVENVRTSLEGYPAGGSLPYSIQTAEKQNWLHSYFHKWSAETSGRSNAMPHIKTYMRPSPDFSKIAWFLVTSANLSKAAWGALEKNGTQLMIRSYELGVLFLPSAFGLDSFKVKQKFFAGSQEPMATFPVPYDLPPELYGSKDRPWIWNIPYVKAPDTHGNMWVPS
#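 Recombinant E. coli-expressed Tdp1 (1 nM) preincubated with compound 15 min at RT, then 5'-biotin/3'-phosphotyrosine-FITC DNA substrate (15 nM) added for 5 min. AlphaScreen beads (10 ug/ml) added, 10 min RT; tyrosine-FITC cleavage read as signal loss.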
# DT40 TDP1 CPT – DT40-hTDP1 cell growth loss with CPT. actives 12% (n = 420,000). Potency, µM (series often up to 46.2 µM), for the others: top-dose activity change, negative = growth inhibition, hits mostly inhibitors. chicken DT40 Tdp1-/-;hTDP1 cells + 20 nM CPT, ATP luminescence, 48 h; note: potency is the fitted concentration of half-maximal effect; nearly all actives have a fitted effect of over 55% in size
#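 Chicken DT40 Tdp1-/- cells complemented with human TDP1, 400 cells/well, exposed to compounds plus 20 nM camptothecin for at least 48 h at 37 C; viability read as ATP content by CellTiter-Glo luminescence.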
# CtBP-E1A inh – CtBP/E1A binding inhibition; AID 651724; actives 0.49% (n = 340,000); activity change, % (no concentration beside the values); AlphaScreen GST-E1A/His-CtBP binding, 1536-well; stronger effect = lower value; in the data active = activity change below about -65%; inconclusive = mostly about -30% to -63%
#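 Steps: dispense buffer (Tris pH 8.0, NaCl 300 mM, TCEP 1 mM, BSA, Tween 20); add 5X protein mix (GST-E1A, His-CtBP, 125 nM each); pin 23 nL compound; 2 h at 37 °C, dark; add 5X beads (50 ug/mL); 1 h; read.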
# IL1B secr inh – blocks inflammasome-driven IL-1 beta release; THP-1 LPS/ATP IL-1B secretion, AlphaLISA, 16 h; stronger effect = lower value; activity change, % at 57.5 µM; actives 4.7% (n = 360,000); AID 743279; in the data active = activity change below about -50%; inconclusive = mostly about -30% to -49%
#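 Secreted IL-1B measured by AlphaLISA bead assay after 16 h compound exposure of THP-1 cells; compounds (final up to 57.5 uM) added 1 h before LPS (250 ng/mL) and ATP (1.25 mM) stimulation; lower signal means less secretion.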
# Active calls of the source: *; u = inconclusive; x = no result shown; [ ] = remark or other dose. Rows were chosen to be rich in hits. Some 18% of all compounds tested hit in one or more screens of this group. Unless noted, calls come from the whole dose curve; as a rule, active = well fitted curve in the direction sought with a large enough effect; inconclusive = small, poorly fitted or top-dose-only effect, or another doubt; inactive = no such curve, though single readings can be large; an effect the other way counts as inactive or inconclusive. % is set by controls: 0 for no effect and ±100 for the full control effect.
SMILES,Six1-Eya2 blk,DT40 TDP1 no CPT,TDP1 block,DT40 TDP1 CPT,CtBP-E1A inh,IL1B secr inh
NC(=O)COc1ccccc1/C=C1/SC(=O)N(CC(=O)N2CCc3ccccc3C2)C1=O,-4,18µM*,6%,21µM*,-26,-19
COc1ccccc1-c1nc2ccccc2nc1-c1ccccc1,8,u,-8%,18µM*,17,17
O=S(=O)(Nc1ccc(-c2ccccc2)cc1)c1ccccc1,-6,u,x,u,-1,u
CC(C)C(=O)Nc1cccc(-c2nc3ccccc3o2)c1,-1,u,0%,-17%,3,0
COc1ccc2oc(C(=O)N3CCN(S(=O)(=O)c4cccc([N+](=O)[O-])c4)CC3)c(C)c2c1,-18,15µM*,3%,16µM*,-16,-3
CC1(C)CC(=O)C(C=Nc2ccc3c(c2)OCO3)=C(O)C1,-12,-10%,-5%,-26%,0,1
CCCCCn1c(SCCOCC)nc2c1c(=O)[nH]c(=O)n2C,3,u,6%,u,9,2
COC(=O)c1cc(-c2cccs2)nn1-c1ccccc1,2,-14%,2%,4%,4,9
COc1ccccc1CNC(=O)c1cc2ccc3ccc(C)[nH]c3c2n1,x,16µM*,5%,18µM*,x,x
COc1ccccc1CN1CCNC(=O)C1CC(=O)O (stereo not drawn),-8,-16%,6%,6%,-9,11
CCOCCOC(=O)c1ccc(NC(=O)/C=C/c2ccc(OC)c(OC)c2)cc1,x,9.2µM*,0%[12.3 µM],26µM*,x,x
CCOc1cc(N2CCOCC2)c(OCC)cc1NC(=O)Cc1ccc(OC)c(OC)c1,-12,23µM*,5%,u,-19,0
O=C(Nc1cccc(C(F)(F)F)c1)N1CC2CCCN2c2ccccc21 (stereo not drawn),x,u,8%,u,x,x
Cc1ccc2nc3sc(C(=O)N4CCCc5ccccc54)c(N)c3cc2c1,-1,15µM*,0%,u,1,24
CCCN1CCC(N(CCc2ccccc2)Cc2ccccc2)CC1,-7,u,x,-25%,x,-13
CC(C)c1cccc(-c2csc(C(O)c3ccco3)n2)c1 (stereo not drawn),-12,u,x,u,1,13
Cc1ccccc1Nc1cc(=O)oc2ccccc12,2,21µM*,6%,12µM*,3,-13
Cc1cccc(C)c1NC(=O)Nc1nc(CN(C)C)cs1,-2,-13%,x,-7%,-2,5
CC1CCCCN1CCn1cnc2c([nH]c3ccccc32)c1=O (stereo not drawn),4,-4%,5%,17%,0,8
Oc1ccccc1N1CCN(c2ncnc3scc(-c4ccccc4)c23)CC1,-7,23µM*,8%,u,-5,u
O=C(OC(C(=O)NC1CCCCC1)c1ccccc1)c1ccco1 (stereo not drawn),6,-13%,5%,-15%,5,12
COc1ccccc1N(CC(=O)N/N=C/c1ccc(OCC(=O)NCc2ccco2)cc1)S(=O)(=O)c1ccc(C)cc1,-9,13µM*,7%,u,8,-13
CC1CCCC(C)N1C(=O)Cn1cc(C#N)c2ccccc21 (stereo not drawn),5,-19%,1%,-5%,0,34
CS(=O)(=O)NCCNC(=O)c1cc(OCC(F)(F)F)ccc1OCC(F)(F)F,10,22%,7%,2%,3,12
Cc1ccc(C(=O)C2=C(O)C(=O)N(c3ncccn3)C2c2ccc(Br)cc2)o1 (stereo not drawn),6,-25%,-1%,0%,4,4
SMILES,Six1-Eya2 blk,DT40 TDP1 no CPT,TDP1 block,DT40 TDP1 CPT,CtBP-E1A inh,IL1B secr inh
CCc1ccc(CNC(=O)c2ccc3c(c2)c(C)c(C)n3Cc2ccccc2)cc1,x,u,5%,18µM*,x,x
COc1cc(NC(=O)c2nn(C)c3c2COc2ccccc2-3)cc(OC)c1OC,x,3.3µM*,3%,4.6µM*,x,x
Cc1nnc(-c2ccccc2)c[n+]1[O-],7,1%,4%,-6%,-12,-15
Cc1ccc(C)c(Cn2c(SCC(=O)N(C)Cc3ccccc3)nc3ccccc32)c1,x,26µM*,-11%,26µM*,x,x
O=C(c1ccc(Cl)cc1)C1CCCN(Cc2cccn2-c2ccccn2)C1 (stereo not drawn),-18,u,8%,9.2µM*,-14,-80*
CN(CC(=O)Nc1cc(S(=O)(=O)N2CCOCC2)ccc1Cl)C1CCS(=O)(=O)C1 (stereo not drawn),54,u,3%,2%,9,2
CC(C)CN(C(=O)COC(=O)C12CC3CC(CC(O)(C3)C1)C2)c1c(N)n(Cc2ccccc2)c(=O)[nH]c1=O,4,-4%,x,6%,-19,-13
NC(=O)CC(NC(=O)c1ccc(Br)cc1)c1ccc(N2CCN(c3ccccc3)CC2)c([N+](=O)[O-])c1 (stereo not drawn),-2,u,x,u,-6,-29
Cc1ccc(CNC(=O)Cn2c(=O)ccc3cc(S(=O)(=O)N4CCC(C)CC4)ccc32)cc1,x,u,-2%,u,x,x
CCCCCCCCCCCCCCCCn1cc[n+](CC(C)=O)c1,10,1.3µM*,5%,0.65µM*,7,22
O=C(/C=C/c1ccccc1)Nc1ncn[nH]1,7,10µM*,2%,7.3µM*,-24,-108*
CC1CCCC(NC(=O)c2nn(C)c3c2CS(=O)(=O)c2ccccc2-3)C1C (stereo not drawn),3,9.2µM*,3%,u,x,6
Cc1cc(N2CCOCC2)nc2ccc(NC(=O)CCC(=O)N3CCCC(C)C3)cc12 (stereo not drawn),-2,-28%,9%,-4%,4,-1
CCC(CC)c1nn2c(=O)cc(COc3ccc(NC(=O)c4ccccc4C)cc3)nc2s1,x,2.3µM*,-1%,u,x,x
C[C@H](NC(=O)c1nc[nH]c1C(=O)N[C@@H](CCCCNC(=O)OC(C)(C)C)C(=O)OC(C)(C)C)C(=O)OC(C)(C)C,-1,u,11%,u,1,0

# Bioassay records: PubChem BioAssay, National Center for Advancing Translational Sciences (NCATS)
